Results from PubChem BioAssay (NCATS).
Results filed as inconclusive are left out. Active and inactive are the calls of the source. Calls follow the shape of the dose curve; as a rule, active = well fitted inhibition curve with a large enough effect; inconclusive = small, poorly fitted or top-dose-only effect; inactive = no such curve, though single readings can be large or run the other way.

Experiment: qHTS for Inhibitors of the Aldehyde Dehydrogenase Family (ALDH1A2, ALDH1A3, ALDH2, ALDH3A1) (AID 2061307); also: nearly all actives have a fitted effect of over 50% in size; as to Potency: test system not described further here
Conditions: ALDH inhibition qHTS; series mostly up to 50.3 µM
Potency is read from the fitted curve at half-maximal effect.

Potency, active:
O=C(Nc1ccnc(Cc2ccccc2)c1)c1ccc(-c2cccc([N+](=O)[O-])c2)o1 2010 nM, O=C(N/N=C/c1ccc(Sc2nc3ccccc3s2)o1)c1cccc(F)c1 896 nM, CCn1c(C(=O)NCCc2ccc(OC)cc2)cc2sccc21 2010 nM, C=CCOc1c(Cl)cc(CNc2ccc(N(C)C)cc2)cc1OC 449 nM, Cc1c(Cl)cccc1-n1c(CCC(=O)O)ccc1-c1cccs1 6340 nM, O=C(N/N=C/c1ccc(Br)o1)c1cccc(F)c1 6310 nM, Cc1c(P(=S)(c2ccccc2)c2ccccc2)[n+]2ccccc2n1C/C=C/c1ccc2ccccc2c1 3550 nM, COc1cc(O)c(C(CC(=O)N2CC(C)CC(C)C2)c2cccc(NS(C)(=O)=O)c2)c(OC)c1 (stereo not given) 3660 nM, CC(C)c1ccc(-c2cc(-c3nn(-c4nc(C(=O)O)cs4)c(CC4CC4)c3Cc3ccc(S(N)(=O)=O)cc3)ccc2F)cc1 1120 nM, O=S(=O)(c1ccccc1)N1CCC(N(CCc2ccccc2)Cc2ccccc2)CC1 708 nM, O=C(Nc1ccc(N2CCCCC2)nc1)c1cccs1 5040 nM, O=C(Nc1cccc(Nc2ccccc2)c1)c1ccc(-c2cccc([N+](=O)[O-])c2)o1 1270 nM

Potency, inactive:
NS(=O)(=O)c1ccc(Nc2cn[nH]c2-c2cccc(-c3ccccc3)c2)cc1, Cc1ccc(NC(=O)c2nc3nc(C)cc(C)n3n2)c(F)c1, N#Cc1cccc(NC(=O)c2cc3c(s2)-c2ccc(Cl)cc2SC3)c1, O=Cc1ccc(N2Cc3ccccc3C2)cc1, Cc1ccc2c(=O)cc(C(=O)Nc3cccc(C(F)(F)F)c3)oc2c1C, O=C(c1cnc(N2CCCCC2)c2ccccc12)N1CCN(c2ccc(Cl)cc2)CC1, COc1ccc(-n2ncc3c2CCCC3NC(=O)c2ccc(F)c(F)c2)cc1 (stereo not given), N#Cc1ccc(CN2CCC(N(CCc3ccccc3)Cc3ccccc3)CC2)cc1, COc1ccccc1CN1CCC(N(CCc2ccccc2)Cc2ccccc2)CC1, C#CCOC(=O)NCCCC[C@H](N)C(=O)O, CCOC(=O)N1CCN(Cc2nc3cc(NC(=O)CC(C)C)ccc3n2C(C)C)CC1, C=Cc1cc(NC(=O)CN)cc(-c2nn3c(=O)cc(N4CCNCC4)nc3s2)c1, Cc1cc(=O)n2[nH]c(NC(=O)c3ccccc3C)nc2n1, CCOc1ccc(-c2nc3scc(-c4ccc(OC)cc4)c3c(=O)[nH]2)cc1OC, O=C(c1cnc(N2CCCCC2)c2ccccc12)N1CCN(c2ccccc2)CC1, COc1ccc(/C=C/c2onc(C)c2S(=O)(=O)N2CCC(C(=O)N3CCc4ccccc4C3)CC2)cc1, O=C1CN(S(=O)(=O)c2cccc(C(=O)Nc3ccc(OC(F)(F)F)cc3)c2)CCN1, CC(Sc1nc2nn(C3COC3)cc2c(=O)n1-c1ccccc1)c1ccccc1 (stereo not given), Cc1ccn2c(=O)c(C(=O)NC(C)c3ccccc3)c(O)nc2c1 (stereo not given), CC(C)(C)c1ccccc1-n1c(CN2CCN(C(=O)c3ccco3)CC2)nc2ccccc2c1=O, Cc1csc2c1c(=O)n(O)c(=O)n2Cc1ccccc1, O=C(Nc1ccncc1)c1cccs1, CN1CCC(CNCc2nccc3c(=O)[nH]c(COc4ccc(Cc5ccccc5)cc4)nc23)C1 (stereo not given), NC(=O)c1ccc(OCc2nc(-c3ccc(C(F)(F)F)cc3)no2)cc1, Cc1cccn2c(=O)c(C(=O)NCc3cccc(F)c3)cnc12, N#CC1CCN(c2nc(Br)cs2)CC1, O=C(Nc1cccc(C(F)(F)F)c1)c1ccccc1NCc1cccc(C(F)(F)F)c1, CCN1CCC(N(CCc2ccccc2)Cc2ccccc2)CC1
